Assay results from PubChem BioAssay AID624405 (Broad Institute, 2012).
The whole screen tested about 1,900 compounds, of which about 250 (13%) were called active. About 4% were inconclusive and are not listed.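 How the source made its calls: active means fitted curve reaches 40% rescue activity at or below the top valid dose, in every test run; inconclusive means test runs disagree, some active and some inactive; inactive means every run misses the threshold or moves the wrong way.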 The list is a sample of the results. Measured potencies and affinities stand elsewhere.

Experiment: rescue of simvastatin-induced ATP loss – cell-based, C2C12 myotubes, ATP luminescence, cherry pick, dose response (AID 624405);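 further: myotubes are challenged with simvastatin at 10 µM to lower ATP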
Conditions: 48 h, scaled: DMSO wells 0, geranylgeraniol wells 100; series mostly up to 19.5 µM

| SMILES | outcome |
| --- | --- |
| c1ccc2c(c1)CNC1(CCCCC1)C2 | inactive |
| COc1ccc(S(=O)(=O)Nc2ccc3c(c2)C(=O)N([C@@H](C)CO)C[C@@H](C)[C@@H](CN(C)C(=O)Nc2cccc4ccccc24)OCCCC[C@H](C)O3)cc1 | inactive |
| C[C@@H]1CN([C@H](C)CO)C(=O)Cc2cc(NC(=O)Nc3cccc4ccccc34)ccc2O[C@H]1CN(C)CC1CCCCC1 | inactive |
| COc1ccc(S(=O)(=O)Nc2cccc3c2O[C@@H](CN(C)Cc2ccc(Oc4ccccc4)cc2)[C@@H](C)CN([C@@H](C)CO)C3=O)cc1 | inactive |
| C[C@H]1CCCCO[C@H](CN(C)C(=O)C2CCCCC2)[C@@H](C)CN([C@@H](C)CO)C(=O)c2cc(NC(=O)NC3CCCCC3)ccc2O1 | inactive |
| C[C@H]1CCCCO[C@@H](CN(C)S(=O)(=O)c2ccc(Cl)cc2)[C@@H](C)CN([C@@H](C)CO)C(=O)c2cc(NS(C)(=O)=O)ccc2O1 | inactive |
| C[C@@H]1CN([C@H](C)CO)C(=O)c2cc(NC(=O)Nc3ccc(C(F)(F)F)cc3)ccc2O[C@@H]1CN(C)Cc1ccc(C(=O)Nc2ccccc2N)cc1 | inactive |
| C[C@H](CO)N1C[C@H](C)[C@@H](CN(C)Cc2ccc(C(=O)Nc3ccccc3N)cc2)Oc2ccc(NC(=O)Nc3ccc(C(F)(F)F)cc3)cc2C1=O | inactive |
| C[C@@H]1CN([C@@H](C)CO)C(=O)c2cc(NC(=O)Nc3ccc(C(F)(F)F)cc3)ccc2O[C@H]1CN(C)Cc1ccc(C(=O)Nc2ccccc2N)cc1 | inactive |
| C[C@@H]1CN([C@H](C)CO)C(=O)Cc2cc(N(C)C)ccc2O[C@H]1CN(C)Cc1ccc(C(=O)Nc2ccccc2N)cc1 | inactive |
| CC1=CCn2c(=O)c3ccccc3c(=O)n2C1 | inactive |
| CCOC(=O)c1cc2ccc(OC)c(OC)c2c(=O)s1 | inactive |
| COc1ccc(N(Cc2cc(=O)[nH]c3ccccc23)C(=O)c2ccco2)cc1 | inactive |
| Cc1cc(C(=O)COC(=O)CN=C2NS(=O)(=O)c3ccccc32)c(C)n1CCc1ccc(Cl)cc1 | inactive |
| Cc1ccnc2nc(C(=O)OCC(=O)c3ccccc3)nn12 | inactive |
| C[C@@H]1CN([C@H](C)CO)C(=O)c2cccc(NC(=O)C3CCCCC3)c2O[C@H]1CN(C)S(=O)(=O)c1ccc(Cl)cc1 | inactive |
| O=C(c1cnn2c(C(F)F)cc(-c3ccccc3)nc12)N1CCc2ccccc21 | inactive |
| CCC(C)NC(=O)Cn1c(=O)n(CCCC(=O)NCc2ccccc2Cl)c(=O)c2ccccc21 (configuration not stated) | inactive |
| CCOC(=O)c1cc(=O)n(Cc2ccccc2C)c2ccccc12 | inactive |
| C[C@H](CO)N1C[C@H](C)[C@H](CN(C)C(=O)Nc2cccc3ccccc23)OCCCC[C@H](C)Oc2ccc(NS(=O)(=O)c3ccc(Cl)cc3)cc2C1=O | inactive |
| C[C@@H]1CN([C@@H](C)CO)C(=O)c2cc(NC(=O)c3ccncc3)ccc2O[C@@H](C)CCCCO[C@@H]1CN(C)Cc1ccc(C(F)(F)F)cc1 | inactive |
| CC(=O)c1c(C)[nH]c(C(=O)CSc2nnc(C3CCCCC3)n2N)c1C | inactive |
| CC1CSc2nc3sc4c(c3c(=O)n21)CCCC4 (configuration not stated) | inactive |
| COc1cc2c(N3CCOCC3)cc(O)c(CC(=O)Nc3ccccc3)c2cc1OC | inactive |

| SMILES | outcome |
| --- | --- |
| O=C(Oc1ccc(C(=S)N2CCOCC2)cc1Br)c1ccccc1F | inactive |
| C[C@@H]1CN([C@H](C)CO)S(=O)(=O)c2ccc(/C=C/c3ccccc3)cc2O[C@@H]1CN(C)C(=O)NC1CCCC1 | inactive |
| COc1ccc(S(=O)(=O)Nc2ccc3c(c2)CC(=O)N([C@@H](C)CO)C[C@H](C)[C@@H](CN(C)Cc2ccc(Cl)c(Cl)c2)O3)cc1 | inactive |
| Cc1ccc(S(=O)(=O)NNC(=O)c2snnc2C)cc1 | inactive |
| COC(=O)c1cn(Cc2ccc(C(F)(F)F)cc2)cc(F)c1=O | inactive |
| Cc1ccc(N2N=C(C(=O)O)CCC2=O)cc1Cl | inactive |
| CC(C(=O)NCC1CCCO1)n1cccc1C(=O)c1ccccc1 (configuration not stated) | inactive |
| C=C(C)C1CC=C(C)/C(=N/NC(=O)c2ccc(NC(=O)CC)cc2)C1 (configuration not stated) | inactive |
| COc1ccc(NC(=O)c2cc(-c3cccs3)on2)cc1 | inactive |
| c1ccc(Nc2nc(-c3cccs3)cs2)nc1 | inactive |
| C/C(=N/Nc1nc(-c2ccc(Cl)cc2)cs1)c1cccs1 | inactive |
| Cc1cc(C(=O)Nc2ccc3c(c2)C(=O)N(C)[C@@H]2CC[C@@H](CC(=O)N[C@H](C)c4ccccc4)O[C@@H]2CO3)no1 | inactive |
| CCOC(=O)N1CCN(C(=O)Cc2ccsc2)CC1 | inactive |
| CC(C)[C@H](NS(=O)(=O)c1ccccc1)C(=O)OCC(=O)NC(=O)NC1CCCCC1 | inactive |
| C[C@@H]1CN([C@@H](C)CO)C(=O)c2cccc(NS(=O)(=O)c3cccs3)c2O[C@@H]1CN(C)C(=O)Nc1ccc(C(F)(F)F)cc1 | inactive |
| C[C@H](CO)N1C[C@H](C)[C@H](CN(C)C(=O)Nc2ccc(F)cc2)OCCCC[C@H](C)Oc2ccc(NC(=O)Cc3ccccc3)cc2C1=O | inactive |
| Fc1ccc(CSc2nnc(CN3CCOCC3)n2-c2ccccc2)c(Cl)c1 | inactive |
| COc1ccc(S(=O)(=O)Nc2ccc3c(c2)CC(=O)N([C@@H](C)CO)C[C@H](C)[C@H](CN(C)Cc2ccc(Cl)c(Cl)c2)O3)cc1 | inactive |
| COc1ccc(S(=O)(=O)Nc2ccc3c(c2)C(=O)N([C@H](C)CO)C[C@H](C)[C@H](CN(C)S(=O)(=O)c2ccc(F)cc2)OCCCC[C@@H](C)O3)cc1 | inactive |
| C[C@H]1CN([C@@H](C)CO)C(=O)Cc2cc(NS(=O)(=O)c3ccc(F)cc3)ccc2O[C@H]1CN(C)Cc1ccccc1 | inactive |
| COc1ccc(S(=O)(=O)Nc2ccc3c(c2)C(=O)N([C@@H](C)CO)C[C@@H](C)[C@@H](CN(C)S(=O)(=O)c2ccc(F)cc2)OCCCC[C@H](C)O3)cc1 | inactive |
| COc1ccc(CN(C)C[C@@H]2Oc3ccc(NS(=O)(=O)c4ccc(F)cc4)cc3CC(=O)N([C@H](C)CO)C[C@H]2C)cc1 | inactive |
| COc1ccc(S(=O)(=O)Nc2ccc3c(c2)CC(=O)N([C@@H](C)CO)C[C@@H](C)[C@H](CN(C)Cc2ccc(Cl)c(Cl)c2)O3)cc1 | inactive |
| COc1ccc(CN(C)C[C@@H]2Oc3ccc(NS(=O)(=O)c4ccc(Cl)cc4)cc3CC(=O)N([C@H](C)CO)C[C@H]2C)cc1 | inactive |

| SMILES | outcome |
| --- | --- |
| C[C@@H]1CN([C@@H](C)CO)C(=O)Cc2cc(NS(=O)(=O)c3ccc(Cl)cc3)ccc2O[C@H]1CN(C)Cc1ccc(-c2ccccc2)cc1 | inactive |
| COc1ccc(N=C2S/C(=C\c3cc(C)n(C)c3C)C(=O)N2CC(C)C)cc1 | inactive |
| COc1ccc(NC(=O)Nc2ccc3c(c2)C(=O)N([C@H](C)CO)C[C@H](C)[C@H](CN(C)Cc2ccc(C(F)(F)F)cc2)OCCCC[C@H](C)O3)cc1 | inactive |
| C[C@@H]1CN([C@H](C)CO)C(=O)Cc2cc(NC(=O)CCC(F)(F)F)ccc2O[C@H]1CN(C)Cc1ccc(Oc2ccccc2)cc1 | inactive |
| CN(C)S(=O)(=O)c1ccc(C(=O)NCCOc2ccc(F)cc2)cc1 | inactive |
| COc1ccc(S(=O)(=O)Nc2ccc3c(c2)C(=O)N([C@H](C)CO)C[C@H](C)[C@H](CN(C)S(=O)(=O)c2cccs2)OCCCC[C@H](C)O3)cc1 | inactive |
| C[C@@H]1CCCCO[C@@H](CN(C)S(C)(=O)=O)[C@H](C)CN([C@@H](C)CO)C(=O)c2cc(NS(=O)(=O)c3ccc(F)cc3)ccc2O1 | inactive |
| Cc1oc(C(=O)O)cc1COc1cccc2cccnc12 | inactive |
| c1ccc2c(c1)CCN(Cc1nnnn1Cc1ccc3c(c1)OCO3)C2 | inactive |
| Cc1ccc(C(O)CN2C3=NCCN3c3ccccc32)cc1 (configuration not stated) | inactive |
| C[C@@H]1CN([C@H](C)CO)C(=O)Cc2cc(NC(=O)Nc3cccc4ccccc34)ccc2O[C@@H]1CN(C)S(=O)(=O)c1cccs1 | inactive |
| C[C@H](CO)N1C[C@H](C)[C@@H](CN(C)C(=O)Nc2ccc(F)cc2)Oc2ccc(NC(=O)Cc3cn(C)c4ccccc34)cc2CC1=O | inactive |
| COc1ccc(S(=O)(=O)Nc2ccc3c(c2)CC(=O)N([C@H](C)CO)C[C@H](C)[C@@H](CN(C)S(=O)(=O)c2ccc(C)cc2)O3)cc1 | inactive |
| Cc1ccc(S(=O)(=O)Nc2ccc3c(c2)CC(=O)N([C@@H](C)CO)C[C@@H](C)[C@H](CN(C)S(=O)(=O)c2ccc(C)cc2)O3)cc1 | inactive |
| C[C@H]1CN([C@@H](C)CO)C(=O)c2cc(NS(=O)(=O)c3ccc(F)cc3)ccc2O[C@@H]1CN(C)S(=O)(=O)c1ccc(F)cc1 | inactive |
| Cc1ccc(S(=O)(=O)N(C)C[C@@H]2Oc3ccc(NS(=O)(=O)c4ccc(F)cc4)cc3C(=O)N([C@H](C)CO)C[C@@H]2C)cc1 | inactive |
| Cc1ccc(S(=O)(=O)Nc2ccc3c(c2)CC(=O)N([C@H](C)CO)C[C@H](C)[C@H](CN(C)S(=O)(=O)c2ccc(C)cc2)O3)cc1 | inactive |
| C[C@@H]1CN([C@@H](C)CO)C(=O)Cc2cc(NC(=O)Nc3cccc4ccccc34)ccc2O[C@@H]1CN(C)S(=O)(=O)c1ccc(Cl)cc1 | inactive |
| O=C(O)c1nn(-c2ccccc2)nc1-c1nn(-c2ccccc2)nc1C(=O)O | inactive |
| O=S(=O)(NN=C1CCCCC1)c1ccccc1 | inactive |
| CC1(C)NC(=O)N(CC(O)Cn2nnc3ccccc32)C1=O (configuration not stated) | inactive |
| C[C@H](CO)N1C[C@H](C)[C@@H](CN(C)C(=O)C2CCC2)Oc2ncc(C#Cc3cccc(F)c3)cc2C1=O | inactive |
| Nn1c(SCC(=O)N2CCN(S(=O)(=O)c3ccccc3)CC2)nnc1-c1cccs1 | inactive |
| Cc1ccc(S(=O)(=O)Nc2ccc3c(c2)CC(=O)N([C@@H](C)CO)C[C@@H](C)[C@H](CN(C)Cc2ccc(C(F)(F)F)cc2)O3)cc1 | inactive |
